Usually AC50 stands for the midpoint of the concentration-response curve, whichever way the signal moves.

Data on seven compounds can be found in PubChem BioAssay (EPA / NIEHS).

Assay [1] can be described thus: ATG_Oct_MLP_CIS: Attagene CIS-FACTORIAL HepG2 Assay for human Octamer-Binding Transcription Factor (Oct) (AID 2282993). As to conditions: HepG2 Attagene cis-factorial Oct reporter, mRNA; actives raise or lower the signal. The gist of the method: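 HepG2, transient MRTU transfection, cis promoter elements; 24 h dosing; RT-PCR/CE fluorescence read-out of reporter mRNA; fit both directions vs DMSO.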

Assay [2] addresses Cellular tumor antigen p53 (Homo sapiens) (UniProt P04637). As to the kind of experiment: ATG_p53_CIS: Attagene CIS-FACTORIAL HepG2 Assay for human p53 Transcription Factor (AID 2282994). The following applies: HepG2 p53 cis-element reporter, Attagene mRNA; actives raise or lower the signal. The gist of the method:
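HepG2, transient MRTU transfection (cis promoter elements, endogenous TFs); 24 h dosing; RNA isolation, RT-PCR, 6-FAM primer extension, HpaI digest, CE fluorescence; bidirectional fit vs DMSO.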

The nature of assay [3]: BSK_3C_TissueFactor: BioMAP Diversity Plus: 3C Assay for Tissue Factor Biomarker Activity (AID 2282997). As to conditions: BioMAP 3C HUVEC, tissue factor biomarker readout; actives raise or lower the signal. The gist of the method:
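HUVEC were treated 24 h, then surface tissue factor measured by ELISA and fitted bidirectionally against DMSO. Parallel SRB total-protein staining assessed overt cytotoxicity at the same time point.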

Assay [4] can be described thus: BSK_3C_uPAR: BioMAP Diversity Plus: 3C Assay for Urokinase-type plasminogen activator receptor (uPAR) Biomarker Activity (AID 2282998). The following applies: BioMAP 3C HUVEC, uPAR biomarker ELISA; actives raise or lower the signal. The essentials: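 A multiplexed primary-cell system built on human umbilical vein endothelium was used, with chemical present for 24 h before reading. Cell-surface uPAR was detected by ELISA; signal change in either direction counted against DMSO.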
(In an ELISA, binding on a coated surface is turned into a signal by an enzyme label.)

Assay [5] in a line: BSK_3C_VCAM1: BioMAP Diversity Plus: 3C Assay for Vascular cell adhesion molecule 1 (VCAM1) Biomarker Activity (AID 2282999). The following applies: BioMAP 3C HUVEC, VCAM1 ELISA, cytokine-stimulated; actives raise or lower the signal. The essentials: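 Human umbilical vein endothelial cells were dosed with compound for 24 h, after which cell-surface VCAM-1 was quantified by ELISA. Bidirectional curve fitting used DMSO as negative control and activity baseline.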

Assay [6] is described as follows: BSK_4H_Eotaxin3: BioMAP Diversity Plus: 4H Assay for Eotaxin 3 Biomarker Activity (AID 2283000).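 For outcome: CCL26 protein level quantified by ELISA in parallel with SRB cytotoxicity check.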 As to conditions: primary human endothelial cells (HUVEC); actives raise or lower the signal. The gist of the method:
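Eotaxin-3 (CCL26) levels were measured by ELISA in HUVEC primary cultures 24 h post-dosing. Gain or loss of signal was fitted in both directions, with DMSO serving as baseline and negative control.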

Read-out in assay [7]: Intercellular Adhesion Molecule 1 (ICAM1), ICAM1 (gene 3383)
As to the kind of experiment: BSK_3C_ICAM1: BioMAP Diversity Plus: 3C Assay for Intercellular Adhesion Molecule 1 (ICAM1) Biomarker Activity (AID 2283003). The following applies: primary human endothelial cells (HUVEC); actives raise or lower the signal. The essentials: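 HUVEC primary cells stimulated under 3C conditions; ICAM1 measured by ELISA 24 h after compound dosing. Curves fitted bidirectionally against the DMSO baseline. Overt cytotoxicity checked by SRB staining of parallel cultures.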

Assay [8] is described as follows: BSK_3C_Proliferation: Cell Proliferation Assessment in the BioMAP Diversity Plus: 3C Assay (AID 2283006).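 For AC50: potency may reflect either rise or fall in cell number versus DMSO.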 The following applies: primary human endothelial cells (HUVEC). The essentials: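 Subconfluent HUVEC (3C system) cultured with chemical; relative cell number read at 48 h by sulforhodamine B total-protein staining (0.1% SRB after 10% TCA fixation, 560 nm). Bidirectional fit relative to DMSO.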

For assay [9], the target named is Peroxisome proliferator-activated receptor gamma (Homo sapiens) (UniProt P37231). As to the kind of experiment: ATG_PPARg_TRANS: Attagene TRANS-FACTORIAL HepG2 Assay for human Peroxisome Proliferator-activated Receptor-gamma (PPARg) (AID 2283007; active = hit-call score of the fitted dose curve at least 0.9, where 1 is the maximum). The gist of the method:
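Twenty-four hours after chemical dosing of transiently transfected HepG2 cells, isolated RNA was converted to cDNA, reporter sequences amplified and 6-FAM-labelled, then HpaI-digested and analysed by capillary electrophoresis. Signal increase against DMSO was fitted.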

Assay [10] has as its target Nuclear receptor subfamily 1 group I member 2 (Homo sapiens) (UniProt O75469). Description: ATG_PXR_TRANS: Attagene TRANS-FACTORIAL HepG2 Assay for human Pregnane X Receptor (PXR) (AID 2283008; active = hit-call score of the fitted dose curve at least 0.9, where 1 is the maximum). The gist of the method: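 Read-out is fluorescence of labelled reporter cDNA fragments separated by capillary electrophoresis after RT-PCR and HpaI digestion. Source: HepG2 cells carrying PXR-GAL4/UAS reporter constructs, treated 24 h; activity fitted upward relative to DMSO.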

The target of assay [11] is human RAR-related Orphan Receptor gamma (RORg), RORC (gene 6097) (UniProt P51449). Description: ATG_RORg_TRANS: Attagene TRANS-FACTORIAL HepG2 Assay for human RAR-related Orphan Receptor gamma (RORg) (AID 2283011; active = hit-call score of the fitted dose curve at least 0.9, where 1 is the maximum). The gist of the method: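 HepG2 cells transiently transfected with GAL4-UAS reporter units and chimeric RORg-Gal4 construct; after 24 h chemical exposure, reporter mRNA measured by RT-PCR with fluorescent capillary electrophoresis, gain of signal fitted against DMSO.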

For assay [12], the target named is Retinoic acid receptor RXR-alpha (Homo sapiens) (UniProt P19793). As to the kind of experiment: ATG_RXRa_TRANS: Attagene TRANS-FACTORIAL HepG2 Assay for human Retinoid X Receptor alpha (RXRa) (AID 2283012; active = hit-call score of the fitted dose curve at least 0.9, where 1 is the maximum). The gist of the method: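 HepG2 cells transiently transfected with GAL4-UAS reporter units and chimeric RXRa-Gal4 protein, treated 24 h. Reporter mRNA measured by RT-PCR, fluorescent labelling, HpaI digestion and capillary electrophoresis. Induction fitted against DMSO.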

Read-out in assay [13]: Interleukin-1 alpha (IL1a), IL1A (gene 3552)
As to the kind of experiment: BSK_BE3C_IL1a: BioMAP Diversity Plus: BE3C Assay for Interleukin-1 alpha (IL1a) Biomarker Activity (AID 2283016). The following applies: primary human bronchial epithelial cells; actives raise or lower the signal. The gist of the method: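 Human primary bronchial epithelial cells, 24 h chemical exposure; IL-1a quantified by ELISA, fitted bidirectionally against DMSO. Cytotoxicity assessed in parallel by SRB total-protein staining at the time of measurement.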

The target of assay [14] is human Peroxisome Proliferator-activated Receptor alpha (PPARa), PPARA (gene 5465) (UniProt Q07869). As to the kind of experiment: ATG_PPARa_TRANS: Attagene TRANS-FACTORIAL HepG2 Assay for human Peroxisome Proliferator-activated Receptor alpha (PPARa) (AID 2283001; active = hit-call score of the fitted dose curve at least 0.9, where 1 is the maximum). The gist of the method:
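Gain-of-signal endpoint: reporter mRNA induction relative to DMSO, detected by fluorescent RT-PCR and capillary electrophoresis. HepG2 cells transiently carried GAL4-UAS-driven reporter units plus NR-Gal4 fusion; exposure lasted 24 h.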

Assay [15] concerns the target human Retinoid X Receptor beta (RXRb), RXRB (gene 6257) (UniProt P28702). Description: ATG_RXRb_TRANS: Attagene TRANS-FACTORIAL HepG2 Assay for human Retinoid X Receptor beta (RXRb) (AID 2283013; active = hit-call score of the fitted dose curve at least 0.9, where 1 is the maximum). The essentials:
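HepG2 cells were transiently transfected with multiplexed GAL4-UAS reporters and a chimeric RXRb-Gal4 construct, then exposed for 24 h. Reporter mRNA was quantified by RT-PCR, FAM labeling, HpaI digestion and capillary electrophoresis; gain of signal was scored against DMSO.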

Assay [16] concerns the target human Retinoic Acid Receptor beta (RARb), RARB (gene 5915) (UniProt P10826). Description: ATG_RARb_TRANS: Attagene TRANS-FACTORIAL HepG2 Assay for human Retinoic Acid Receptor beta (AID 2283004; active = hit-call score of the fitted dose curve at least 0.9, where 1 is the maximum). The gist of the method:
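HepG2 cells were transiently transfected with GAL4-UAS reporter units that report activity of exogenous chimeric NR-Gal4 proteins, then exposed to compound for 24 h. Reporter mRNA was quantified by RT-PCR with capillary electrophoresis fluorescence, as gain of signal over DMSO.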

Assay [17] concerns the target human Thyroid Receptor alpha (THRa1), THRA (gene 7067) (UniProt P10827). As to the kind of experiment: ATG_THRa1_TRANS: Attagene TRANS-FACTORIAL HepG2 Assay for human Thyroid Receptor alpha (THRa1) (AID 2283014; active = hit-call score of the fitted dose curve at least 0.9, where 1 is the maximum). The gist of the method:
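HepG2 cells transiently transfected with chimeric NR-Gal4 and GAL4-UAS reporter units, dosed 24 h. Reporter mRNA quantified by RT-PCR, fluorescent labeling, HpaI digestion and capillary electrophoresis; gain-of-signal fit versus DMSO.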

Molecules are shown by their SMILES. Inconclusive results are not listed. More than one record can exist for a structure, and the calls need not agree. Activity calls are given as the source filed them. Rule for the calls, unless noted: active = hit-call score of the fitted dose curve at least 0.9, where 1 is the maximum; inactive = score below 0.9.

Chain of Peroxisome proliferator-activated receptor gamma (Homo sapiens) (P37231 whole entry, looked up): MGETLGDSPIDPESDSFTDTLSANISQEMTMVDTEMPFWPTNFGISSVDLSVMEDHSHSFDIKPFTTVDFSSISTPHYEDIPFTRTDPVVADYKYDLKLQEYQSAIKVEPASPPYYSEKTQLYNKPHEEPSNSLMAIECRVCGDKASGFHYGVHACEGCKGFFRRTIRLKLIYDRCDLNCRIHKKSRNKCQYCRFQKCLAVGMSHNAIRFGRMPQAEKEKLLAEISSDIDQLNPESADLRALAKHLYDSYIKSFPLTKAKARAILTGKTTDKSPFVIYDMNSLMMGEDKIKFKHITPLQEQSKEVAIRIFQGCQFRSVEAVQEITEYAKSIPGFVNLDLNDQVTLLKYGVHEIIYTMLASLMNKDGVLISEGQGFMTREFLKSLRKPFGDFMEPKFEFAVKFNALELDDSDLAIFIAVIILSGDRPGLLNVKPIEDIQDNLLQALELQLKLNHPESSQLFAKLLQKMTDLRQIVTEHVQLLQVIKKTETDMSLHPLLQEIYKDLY
Chain of Cellular tumor antigen p53 (Homo sapiens) (P04637 whole entry, looked up): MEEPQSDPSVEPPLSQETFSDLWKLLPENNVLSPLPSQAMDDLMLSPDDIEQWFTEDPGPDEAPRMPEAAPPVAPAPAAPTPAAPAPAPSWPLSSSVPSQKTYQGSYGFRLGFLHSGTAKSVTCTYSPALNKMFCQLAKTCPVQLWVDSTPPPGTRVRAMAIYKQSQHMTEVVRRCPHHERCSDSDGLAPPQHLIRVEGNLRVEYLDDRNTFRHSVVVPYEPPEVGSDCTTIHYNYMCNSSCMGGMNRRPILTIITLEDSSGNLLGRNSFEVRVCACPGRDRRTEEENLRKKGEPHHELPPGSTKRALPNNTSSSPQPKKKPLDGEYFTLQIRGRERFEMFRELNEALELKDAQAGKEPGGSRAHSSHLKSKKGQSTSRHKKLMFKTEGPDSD
Chain of human Retinoid X Receptor beta (RXRb), RXRB (gene 6257) (P28702 whole entry, looked up, the tested form may be a part): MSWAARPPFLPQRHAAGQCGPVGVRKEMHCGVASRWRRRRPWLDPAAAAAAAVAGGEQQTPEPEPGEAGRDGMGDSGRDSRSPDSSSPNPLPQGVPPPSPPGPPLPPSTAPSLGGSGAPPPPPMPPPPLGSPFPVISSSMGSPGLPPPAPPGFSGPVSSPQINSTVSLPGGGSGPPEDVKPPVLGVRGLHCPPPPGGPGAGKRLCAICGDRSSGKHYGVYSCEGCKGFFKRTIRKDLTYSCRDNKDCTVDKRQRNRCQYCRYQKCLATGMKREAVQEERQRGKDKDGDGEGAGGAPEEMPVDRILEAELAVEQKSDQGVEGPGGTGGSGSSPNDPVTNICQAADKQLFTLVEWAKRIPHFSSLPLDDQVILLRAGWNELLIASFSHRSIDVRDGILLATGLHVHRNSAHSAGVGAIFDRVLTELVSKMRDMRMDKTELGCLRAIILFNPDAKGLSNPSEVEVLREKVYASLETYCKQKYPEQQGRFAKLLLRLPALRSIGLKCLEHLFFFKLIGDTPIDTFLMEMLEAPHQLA
Chain of human Thyroid Receptor alpha (THRa1), THRA (gene 7067) (P10827 whole entry, looked up, the tested form may be a part): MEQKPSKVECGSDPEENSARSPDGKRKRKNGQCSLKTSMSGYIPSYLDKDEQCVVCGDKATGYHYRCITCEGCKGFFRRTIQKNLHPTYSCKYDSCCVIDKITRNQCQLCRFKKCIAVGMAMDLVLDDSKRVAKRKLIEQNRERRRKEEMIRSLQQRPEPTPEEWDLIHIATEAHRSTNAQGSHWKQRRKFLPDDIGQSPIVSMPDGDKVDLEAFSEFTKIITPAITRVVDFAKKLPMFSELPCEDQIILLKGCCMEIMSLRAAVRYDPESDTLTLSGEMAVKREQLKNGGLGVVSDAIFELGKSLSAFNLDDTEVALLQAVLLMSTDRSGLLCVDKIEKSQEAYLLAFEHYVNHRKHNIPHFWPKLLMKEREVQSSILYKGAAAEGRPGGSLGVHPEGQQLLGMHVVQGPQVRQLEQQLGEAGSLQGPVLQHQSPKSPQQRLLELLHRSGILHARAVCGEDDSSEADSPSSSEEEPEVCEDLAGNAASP
Chain of human RAR-related Orphan Receptor gamma (RORg), RORC (gene 6097) (P51449 whole entry, looked up, the tested form may be a part): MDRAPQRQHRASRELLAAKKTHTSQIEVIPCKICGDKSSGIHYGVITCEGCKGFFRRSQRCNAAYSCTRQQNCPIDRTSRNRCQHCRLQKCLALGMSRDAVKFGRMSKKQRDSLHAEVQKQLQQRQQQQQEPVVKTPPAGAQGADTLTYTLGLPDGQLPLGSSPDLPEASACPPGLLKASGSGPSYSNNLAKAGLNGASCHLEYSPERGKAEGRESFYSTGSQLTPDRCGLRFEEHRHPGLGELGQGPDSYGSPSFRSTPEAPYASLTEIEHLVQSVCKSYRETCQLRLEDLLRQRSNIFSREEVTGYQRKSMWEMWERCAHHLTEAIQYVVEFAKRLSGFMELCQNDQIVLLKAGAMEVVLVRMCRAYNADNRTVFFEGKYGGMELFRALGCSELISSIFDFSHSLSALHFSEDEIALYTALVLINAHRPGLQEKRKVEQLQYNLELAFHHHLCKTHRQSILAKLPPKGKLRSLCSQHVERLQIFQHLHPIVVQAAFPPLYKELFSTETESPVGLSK
Chain of Nuclear receptor subfamily 1 group I member 2 (Homo sapiens) (O75469 whole entry, looked up, the tested form may be a part): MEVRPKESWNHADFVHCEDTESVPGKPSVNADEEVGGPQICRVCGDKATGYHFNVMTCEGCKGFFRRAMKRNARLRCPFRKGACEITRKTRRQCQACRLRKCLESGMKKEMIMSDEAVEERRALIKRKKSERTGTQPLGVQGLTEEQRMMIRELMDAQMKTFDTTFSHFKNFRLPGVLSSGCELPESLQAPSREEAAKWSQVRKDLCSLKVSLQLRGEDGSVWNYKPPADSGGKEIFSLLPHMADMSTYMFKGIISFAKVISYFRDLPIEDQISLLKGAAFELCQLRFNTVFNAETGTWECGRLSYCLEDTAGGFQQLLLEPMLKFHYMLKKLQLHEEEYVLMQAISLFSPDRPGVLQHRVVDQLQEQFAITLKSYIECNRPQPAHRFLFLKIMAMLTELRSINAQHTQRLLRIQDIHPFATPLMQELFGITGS
Chain of human Peroxisome Proliferator-activated Receptor alpha (PPARa), PPARA (gene 5465) (Q07869 whole entry, looked up, the tested form may be a part): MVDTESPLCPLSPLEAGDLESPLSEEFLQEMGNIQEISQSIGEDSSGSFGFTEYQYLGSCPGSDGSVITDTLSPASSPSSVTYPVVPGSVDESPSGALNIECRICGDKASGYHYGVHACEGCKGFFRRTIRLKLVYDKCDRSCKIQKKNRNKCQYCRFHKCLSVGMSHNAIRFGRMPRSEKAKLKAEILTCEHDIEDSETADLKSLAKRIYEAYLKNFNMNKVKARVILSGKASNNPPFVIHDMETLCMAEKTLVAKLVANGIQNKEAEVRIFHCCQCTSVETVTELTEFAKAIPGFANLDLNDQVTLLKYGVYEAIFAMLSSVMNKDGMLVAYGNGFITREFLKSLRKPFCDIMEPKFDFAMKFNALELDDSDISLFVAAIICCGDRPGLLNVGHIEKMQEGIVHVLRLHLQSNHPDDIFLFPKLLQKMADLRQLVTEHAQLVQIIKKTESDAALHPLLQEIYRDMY
Chain of Retinoic acid receptor RXR-alpha (Homo sapiens) (P19793 whole entry, looked up, the tested form may be a part): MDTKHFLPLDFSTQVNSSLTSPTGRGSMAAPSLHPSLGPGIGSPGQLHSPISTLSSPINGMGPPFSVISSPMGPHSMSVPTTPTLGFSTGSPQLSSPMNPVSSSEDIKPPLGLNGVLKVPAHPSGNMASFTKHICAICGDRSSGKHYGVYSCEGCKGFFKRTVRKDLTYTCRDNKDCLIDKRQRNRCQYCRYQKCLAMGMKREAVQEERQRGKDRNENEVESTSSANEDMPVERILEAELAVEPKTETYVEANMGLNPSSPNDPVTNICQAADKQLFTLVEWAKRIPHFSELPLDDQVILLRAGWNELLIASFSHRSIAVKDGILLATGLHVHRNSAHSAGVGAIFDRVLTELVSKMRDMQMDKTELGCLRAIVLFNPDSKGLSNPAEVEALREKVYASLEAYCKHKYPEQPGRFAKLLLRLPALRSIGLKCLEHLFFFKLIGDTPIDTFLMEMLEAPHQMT
Chain of human Retinoic Acid Receptor beta (RARb), RARB (gene 5915) (P10826 whole entry, looked up, the tested form may be a part): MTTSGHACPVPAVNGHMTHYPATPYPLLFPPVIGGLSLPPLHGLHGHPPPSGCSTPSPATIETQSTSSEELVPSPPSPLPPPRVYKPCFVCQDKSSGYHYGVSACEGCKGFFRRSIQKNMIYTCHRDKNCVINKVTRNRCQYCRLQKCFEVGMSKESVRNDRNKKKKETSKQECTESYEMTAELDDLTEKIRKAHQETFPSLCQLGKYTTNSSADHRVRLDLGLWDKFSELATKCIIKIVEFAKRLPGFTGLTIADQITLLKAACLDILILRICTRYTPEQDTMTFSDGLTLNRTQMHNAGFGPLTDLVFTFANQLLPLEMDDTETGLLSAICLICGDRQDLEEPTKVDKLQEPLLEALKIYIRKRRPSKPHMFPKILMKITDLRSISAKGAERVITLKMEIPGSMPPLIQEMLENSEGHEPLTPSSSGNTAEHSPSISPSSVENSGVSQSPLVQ

On to `CCC(C)N(C)C(=O)c1cc2ccccc2c(-c2ccccc2Cl)n1` (centres undefined), for which the concentration at half-maximal activity (AC50) is 37 µM (active) in assay [1], 27.3 µM (active) in assay [2] and 8.77 µM (active) in [8]. For the same compound, the outcome in assay [3], in assay [4], in assay [5], in assay [6], in assay [7] and in assay [9] was inactive. Moreover, the outcome in assay [10], in assay [11], in [12] and in assay [13] was inactive.

On to `CCCCC(CC)CO` (centres undefined), for which the result in assay [1], in assay [2], in assay [3], in assay [4], in assay [5] and in assay [6] was inactive. In addition, the result in [14], in assay [7], in assay [8], in [10], in [11] and in assay [12] was inactive. Also, the result in assay [15] and in assay [13] was inactive.

Regarding `S=c1[nH]c2ccccc2s1`, the AC50 in [1] was 100 µM (active); in assay [9] it was 9.31 µM (active). In addition, the compound was called inactive in assay [2], in assay [3], in [4], in assay [5], in assay [6] and in [14]. Besides, the result in [7], in assay [8], in assay [11], in assay [12] and in assay [13] was inactive.

On to `C=CCCCCCCCCCCCC`, for which the outcome in assay [1], in assay [2], in assay [3], in assay [4], in [5] and in assay [6] was inactive. In addition, the result in [7], in assay [8], in assay [9], in [10], in assay [12] and in [13] was inactive. For the same compound, the AC50 in assay [15] is 59.1 µM (active).

Regarding `CCN(CC)CCOc1ccc(C(=C(Cl)c2ccccc2)c2ccccc2)cc1`, the concentration at half-maximal activity (AC50) in assay [1] is 7.1 µM (active); in assay [3], 13.5 µM (active); in [4] it was 6.51 µM (active); in assay [5] it was 13.8 µM (active); in [6] it was 12.4 µM (active); in assay [7], 13.7 µM (active). Besides, the AC50 was 2.92 µM (active) in assay [8] and 18.9 µM (active) in assay [13]. Further, the compound was classed as inactive in assay [1], in assay [14], in assay [16], in [9], in assay [11] and in assay [12]. In addition, the compound was called inactive in [15] and in assay [17].

For `CCCCC(CC)COC(=O)CCCCCCCC(=O)OCC(CC)CCCC` (centres undefined), the compound was classed as inactive in assay [1], in assay [2], in assay [3], in assay [4], in assay [5] and in assay [6]. Besides, the compound was called inactive in assay [14], in assay [7], in [8], in assay [10], in assay [12] and in assay [15]. Further, the outcome in assay [13] was inactive.

`O=C1OC(c2ccc(O)cc2)(c2ccc(O)cc2)c2ccccc21`: the half-maximal activity concentration (AC50) in [1] is 26.2 µM (active); in assay [4], 14.6 µM (active); in [5] it was 29.7 µM (active); in assay [8], 15 µM (active); in assay [10], 0.604 µM (active); in assay [13], 34.8 µM (active). In addition, the result in [2], in assay [3], in assay [6], in assay [7], in assay [12] and in [17] was inactive.
